The panel holds about 83,000 compounds, 20% with a hit somewhere; the sample as a whole holds those more often.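 A percent growth of 40 corresponds to 60% growth inhibition; 0 means no net growth; -100 means all cells died. Active threshold: below 10.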 Unmarked numbers belong to inactive results. The source made the active and inactive calls.
Columns and labels:
Assay in all cases: NCI-60 one-dose screen, 48 h (100 = growth as untreated, 0 = no growth, -100 = all killed)
Settings in all cases: 10 µM unless noted
[1] = test system: RPMI-8226 leukemia
[2] = test system: OVCAR-8 ovarian
[3] = test system: OVCAR-5 ovarian
[4] = test system: OVCAR-4 ovarian
[5] = test system: SK-OV-3 ovarian
[6] = test system: IGROV1 ovarian
[7] = test system: OVCAR-3 ovarian
[8] = test system: HS 578T breast
[9] = test system: NCI/ADR-RES ovarian
[10] = test system: T-47D breast

Compound: COc1cc(C#N)cc2[nH]c(=O)oc12
- growth [1]: 107%
- growth [2]: 112%
- growth [3]: 98.8%
- growth [4]: 96.9%
- growth [5]: 113%
- growth [6]: 105%
- growth [7]: 106%
- growth [8]: 99.1%
- growth [9]: 99.6%
- growth [10]: 101%

Compound: COC(=O)/C(=C\c1c(C)[nH]c2ccccc12)S(=O)(=O)c1ccccc1
- growth [1]: -45.8% (active)
- growth [2]: 4.29% (active)
- growth [3]: 33.6%
- growth [4]: 53%
- growth [5]: 22.6%
- growth [7]: -19.8% (active)
- growth [8]: -29.7% (active)
- growth [9]: 4.6% (active)
- growth [10]: 17.8%

Compound: COc1cc(/C=C2\CCC/C(=C\c3cc(CN4CCCCC4)c(O)c(OC)c3)C2=O)cc(CN2CCCCC2)c1O
- growth [1]: 55.5%
- growth [2]: 80.6%
- growth [3]: 114%
- growth [4]: 60.9%
- growth [6]: 88.2%
- growth [7]: 65.2%
- growth [8]: 81.4%
- growth [9]: 87.2%
- growth [10]: 104%

Compound: O=C1OC(c2ccccc2)(c2ccccc2)c2ccsc21
- growth [1]: 89.1%
- growth [2]: 101%
- growth [3]: 95.7%
- growth [4]: 107%
- growth [5]: 102%
- growth [7]: 100%
- growth [8]: 103%
- growth [9]: 115%
- growth [10]: 104%

Compound: CCCCc1c(CCC)c(=N)c2ccccc2n1C
- growth [1]: 29.9%
- growth [2]: 65.5%
- growth [3]: 99.6%
- growth [4]: 73.4%
- growth [5]: 99.1%
- growth [7]: 90.9%
- growth [8]: 122%
- growth [9]: 85.4%
- growth [10]: 85.9%

Compound: N#Cc1c(N)nc2c(c1N)C(c1ccc(F)cc1)c1ccc(N)cc1O2 (stereo not drawn)
- growth [1]: 103%
- growth [2]: 97.5%
- growth [3]: 99.1%
- growth [4]: 96.7%
- growth [5]: 119%
- growth [7]: 118%
- growth [8]: 95.6%
- growth [9]: 107%
- growth [10]: 92.3%

Compound: COc1ccc(-c2cn3c(C(=O)Nc4ccccc4Cl)c(-c4ccccc4)c4c3n2CCCC4)cc1
- growth [1]: 68.5%
- growth [2]: 83.6%
- growth [3]: 79.8%
- growth [4]: 74.6%
- growth [5]: 86.4%
- growth [7]: 84.1%
- growth [8]: 114%
- growth [9]: 81.7%
- growth [10]: 78.9%

Compound: Cn1cc([C@@H]2Nc3ccc4[nH]ncc4c3[C@H]3[C@H]4CCC(C4)[C@H]32)c(C(F)(F)F)n1
- growth [1]: 46.6%
- growth [2]: 62.5%
- growth [3]: 79.4%
- growth [4]: 77.4%
- growth [5]: 77.4%
- growth [7]: 34.7%
- growth [8]: 34%
- growth [9]: 31.3%
- growth [10]: 52.6%

Compound: COc1ccc2sc(N(Cc3cccnc3)C(=O)c3ccc(C#N)cc3)nc2c1
- growth [1]: 64.4%
- growth [2]: 80.7%
- growth [3]: 96.7%
- growth [4]: 105%
- growth [5]: 106%
- growth [7]: 92.2%
- growth [8]: 85.1%
- growth [9]: 85.4%
- growth [10]: 78.3%

Compound: Nc1ccc(C2c3ccccc3Oc3ccccc32)cc1
- growth [1]: 94%
- growth [2]: 102%
- growth [3]: 101%
- growth [4]: 105%
- growth [5]: 98.3%
- growth [6]: 91.8%
- growth [7]: 96.4%
- growth [9]: 100%
- growth [10]: 84.1%

Compound: Cc1ccc(C(=O)c2oc3ccc4c(C)cc(=O)oc4c3c2C)cc1
- growth [1]: 0.992% (active)
- growth [2]: 8.23% (active)
- growth [3]: 66%
- growth [4]: 33.9%
- growth [5]: 46.9%
- growth [7]: 28.7%
- growth [8]: 86.5%
- growth [9]: 29.5%
- growth [10]: 14.8%

Compound: COc1cc(C2C(C#N)=C(N)OC3=C2C(=O)c2ccccc2C3=O)cc(OC)c1O (stereo not drawn)
- growth [1]: 17.1%
- growth [2]: 33.7%
- growth [3]: 65.5%
- growth [4]: 81.9%
- growth [5]: 48.2%
- growth [6]: 62.1%
- growth [7]: 1.44% (active)
- growth [8]: 6.8% (active)
- growth [9]: 66.5%
- growth [10]: 88.4%

Compound: CCOC(=O)C1=C(C)N=c2s/c(=C\c3ccccc3O)c(=O)n2C1c1ccc(OC)c2ccccc12 (stereo not drawn)
- growth [1]: -15.1% (active)
- growth [2]: 13.2%
- growth [3]: 51.6%
- growth [4]: 38.6%
- growth [5]: 61.7%
- growth [7]: 10.1%
- growth [8]: 10.4%
- growth [9]: 48.3%
- growth [10]: 23.3%

Compound: O=C(Nc1ccc(N2CCNCC2)cn1)c1[nH]ncc1Nc1ncnc2sc3c(c12)CCC3
- growth [1]: -38.2% (active)
- growth [2]: -38.9% (active)
- growth [3]: 20.7%
- growth [4]: -53.6% (active)
- growth [5]: 79.8%
- growth [7]: -39.3% (active)
- growth [8]: 73%
- growth [9]: 42.6%
- growth [10]: 43.8%

From PubChem BioAssay (NCI)
